Assay outcomes: PubChem, several laboratories
ABHD5-PLIN5 inh: ABHD5-PLIN5 protein interaction inhibition | actives 0.78% (n = 360,000) | inhibition, % at 4 µM | Split G. princeps luciferase complementation, luminescence, 4 h;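 active means inhibition above the mean inhibition across every tested compound plus 3 SD, cut at about 22% in these data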;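 further: 0% = DMSO only wells and the 100% control is not disclosed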
Target sequence (Q00G26 whole entry, looked up): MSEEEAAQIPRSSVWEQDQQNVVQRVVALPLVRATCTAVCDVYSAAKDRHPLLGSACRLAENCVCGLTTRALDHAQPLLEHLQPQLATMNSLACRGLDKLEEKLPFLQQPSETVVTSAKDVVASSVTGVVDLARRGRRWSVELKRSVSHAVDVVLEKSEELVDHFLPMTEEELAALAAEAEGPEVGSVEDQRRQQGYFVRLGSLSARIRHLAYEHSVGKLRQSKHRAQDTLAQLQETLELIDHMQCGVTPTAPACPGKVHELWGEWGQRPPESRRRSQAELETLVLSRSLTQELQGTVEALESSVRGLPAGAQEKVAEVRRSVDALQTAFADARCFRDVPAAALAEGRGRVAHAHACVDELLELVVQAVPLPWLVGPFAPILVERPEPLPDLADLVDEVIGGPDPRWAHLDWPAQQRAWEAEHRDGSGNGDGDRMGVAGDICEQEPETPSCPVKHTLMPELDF
Target sequence (Q8WTS1 whole entry, looked up): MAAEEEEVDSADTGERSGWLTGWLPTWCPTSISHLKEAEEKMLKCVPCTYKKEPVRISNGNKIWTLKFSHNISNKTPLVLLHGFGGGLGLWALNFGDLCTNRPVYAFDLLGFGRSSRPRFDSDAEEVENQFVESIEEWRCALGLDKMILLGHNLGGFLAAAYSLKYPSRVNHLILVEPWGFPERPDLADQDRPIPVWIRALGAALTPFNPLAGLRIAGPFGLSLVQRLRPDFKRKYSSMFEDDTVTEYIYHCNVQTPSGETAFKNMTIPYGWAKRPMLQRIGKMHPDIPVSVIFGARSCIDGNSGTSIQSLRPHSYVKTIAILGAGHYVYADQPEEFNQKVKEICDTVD
Mdm2 MdmX PPI: human Mdm2/MdmX binding inhibition | O15151+Q00987 | SaOS-2 split-luciferase Mdm2/MdmX complementation, luminescence | AID 485346 | actives 3% (n = 330,000) | inhibition, % at 8 µM;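 active means inhibition of at least 50% at 8 µM in the primary screen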
HIF-2a inh: blocks HIF-2a reporter activity; 786-0 RCC cells HIF-2a reporter, luciferase luminescence, overnight; inhibition, % at 18.8 µM; actives 0.72% (n = 360,000); AID 624352;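 active means inhibition of the luminescence signal of 40% or more relative to plate controls, in a single-dose primary screen at 18.75 µM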
Peg3 prom inh: inhibitors of Peg3 promoter. actives 1.7% (n = 360,000). AID 588405. HeLa PEG-Prom luciferase reporter, luminescence, overnight. inhibition, % at 20 µM;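 active means inhibition of at least 50% at 20 µM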
CF NFkB inh: inhibitors of cystic fibrosis induced NF-kB; AID 588850; inhibition, % at 5 µM; actives 0.86% (n = 360,000); KKLEB NF-kB-GFP reporter, PAF-induced, GFP fluorescence overnight;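 active means at least 50% inhibition at 5 µM, scaled per plate between neutral and stimulator controls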;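 further: PAF is a Pseudomonas aeruginosa culture filtrate used as stimulus; plate controls were PAF-stimulated DMSO wells for no effect and unstimulated DMSO wells for full effect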
KKLEB cytotox: counter-screen for CF NF-kB inhibitors: cytotoxicity | activity change (cytotoxicity), % at 5 µM | KKLEB CF airway cells viability, ATPlite luminescence, overnight; stronger effect = lower value; cells stimulated with P. aeruginosa culture filtrate | actives 0.36% (n = 360,000);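 active means corrected activity change at or below -50% at 5 µM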
Mdm2 MdmX conf: human Mdm2/MdmX binding inhibition, confirmed; luminescent assay; AID 489028; inhibition, % at 8 µM; actives 55% (n = 10,000); shares compounds with Mdm2 MdmX PPI; in the data active means inhibition above about 40%
Full FLuc ctr: full-length luciferase inhibition in Mdm2/MdmX counter-screen; inhibition, % at 8 µM; actives 77% (n = 6,200); AID 504607; SaOS-2 full-length luciferase counterscreen, luminescence; shares compounds with Mdm2 MdmX PPI;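 active means mean inhibition at 8 µM reaching about 37%, which flags the compound as non-specific, limit read from the data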;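 further: p53-null SaOS-2 cells with luciferase driven by a doxycycline-inducible promoter; compound on cells about two nights before reading with doxycycline added after day one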
Starred values were filed as active, the others as inactive. Sampled rows, rich in hits. Any-hit rate of the full collection: about 4.6%.

`Cc1ccc(OCc2nnc(SCC(=O)Nc3nccs3)n2-c2ccccc2)cc1C` gave ABHD5-PLIN5 inh -2.4, Mdm2 MdmX PPI 54.8*, HIF-2a inh 14.8, Peg3 prom inh 14.6, CF NFkB inh -9.0, KKLEB cytotox -15.6 and Mdm2 MdmX conf 25.0.
CCOC(=O)c1c(NC(=O)CSc2nnc(-c3c[nH]c4ccccc34)n2CCOC)sc2c1CCCCC2 was read as ABHD5-PLIN5 inh -2.4, Mdm2 MdmX PPI 56.0*, HIF-2a inh -10.7, Peg3 prom inh 17.1, CF NFkB inh -8.9, KKLEB cytotox 16.5 and Mdm2 MdmX conf 17.1.
Screening Cn1c(-c2ccccc2)c(Sc2ccccc2)c2cc(-c3ccc4cc[nH]c4c3)ccc21 returned ABHD5-PLIN5 inh -3.9 and HIF-2a inh 12.2.
Screening Cc1cc(NC(=O)COc2ccccc2)n(-c2ccccc2)n1 returned ABHD5-PLIN5 inh -3.0, Mdm2 MdmX PPI -27.2, HIF-2a inh -3.3, Peg3 prom inh 15.4, CF NFkB inh -0.2 and KKLEB cytotox 13.5.
`COc1ccc(-c2c(C#Cc3ccsc3)c3cc(-c4ccc5c(c4)OCO5)ccc3n2C)cc1` gave ABHD5-PLIN5 inh -1.8, Mdm2 MdmX PPI 18.7, HIF-2a inh -26.4, Peg3 prom inh -5.5, CF NFkB inh -64.2 and KKLEB cytotox 5.0.
`O=C(Nc1nccs1)c1nc[nH]c1C(=O)NCc1ccccc1` gave ABHD5-PLIN5 inh -0.6, Mdm2 MdmX PPI 50.7*, HIF-2a inh 9.5, Peg3 prom inh 11.1, CF NFkB inh -28.3, KKLEB cytotox 20.9 and Mdm2 MdmX conf 0.4.
For C[C@@H]1CN([C@@H](C)CO)C(=O)CCCn2nncc2CO[C@@H]1CN(C)C(=O)Nc1cccc(Oc2ccccn2)c1 the results were ABHD5-PLIN5 inh 3.6, HIF-2a inh 3.8, Peg3 prom inh 4.1, CF NFkB inh -16.3 and KKLEB cytotox 4.2.
For Cc1cc(C(=O)CSc2nnc(-c3ccccc3)n2-c2ccccc2)c(C)n1-c1ncn[nH]1 the results were ABHD5-PLIN5 inh 11.1, Mdm2 MdmX PPI 2.2, HIF-2a inh 8.4, Peg3 prom inh 14.7, CF NFkB inh 3.5 and KKLEB cytotox 15.7.
`Cc1ccccc1OCC(=O)Nc1ccccc1NC(=O)c1ccco1` gave ABHD5-PLIN5 inh -7.2, Mdm2 MdmX PPI 5.2, HIF-2a inh 18.9, Peg3 prom inh 12.4, CF NFkB inh 3.5 and KKLEB cytotox -13.7.
For Cc1cc(Oc2nc3c(C)cccn3c(=O)c2/C=C(\C#N)S(=O)(=O)c2ccc(Cl)cc2)ccc1Cl the results were ABHD5-PLIN5 inh -1.2, Mdm2 MdmX PPI 56.7*, HIF-2a inh 8.3, Peg3 prom inh 4.3, CF NFkB inh 6.8, KKLEB cytotox 10.3 and Mdm2 MdmX conf -1.2.
`COc1cccc(CNC(=O)[C@@H]2CCCN2C(=O)[C@H]2CCCCN2C(=O)c2cccc3ccccc23)c1` gave ABHD5-PLIN5 inh 8.6 and HIF-2a inh 9.1.
`c1cncc(-c2nc3cc4ccccc4cc3[nH]2)c1` gave ABHD5-PLIN5 inh 2.6, Mdm2 MdmX PPI -178.0, HIF-2a inh -262.1, Peg3 prom inh -268.1, CF NFkB inh -24.3 and KKLEB cytotox 3.8.
Screening COc1ccc(C(=O)N(Cc2ccccc2)Cc2cc3cc4c(cc3[nH]c2=O)OCCO4)cc1 returned ABHD5-PLIN5 inh -6.4, Mdm2 MdmX PPI 51.5*, HIF-2a inh 16.0, Peg3 prom inh 30.1, CF NFkB inh 23.5, KKLEB cytotox -13.7, Mdm2 MdmX conf 65.0* and Full FLuc ctr 50.8*.
CC1c2ccccc2SC(CCCN(C)C)c2ccccc21 (stereo not drawn) was read as ABHD5-PLIN5 inh 9.9, Mdm2 MdmX PPI 52.5*, HIF-2a inh 10.7, Peg3 prom inh 17.0, CF NFkB inh -6.4, KKLEB cytotox -3.9 and Mdm2 MdmX conf 3.1.
Screening Cc1ccc(C(=O)Nc2ccc(NC(=O)c3cccs3)cc2)cc1[N+](=O)[O-] returned ABHD5-PLIN5 inh -2.2, Mdm2 MdmX PPI 86.7*, HIF-2a inh -11.9, Peg3 prom inh 1.2, CF NFkB inh -2.6, KKLEB cytotox -3.7, Mdm2 MdmX conf 23.7 and Full FLuc ctr 107.5*.
`C[C@@]12CCC=C[C@H]1[C@H](c1ccc3ccccc3c1/C=C/c1ccccc1)N(Cc1ccccc1)C2=O` gave ABHD5-PLIN5 inh -4.4, Mdm2 MdmX PPI 64.7*, HIF-2a inh -7.3, Peg3 prom inh -25.6, CF NFkB inh 25.5, KKLEB cytotox 11.9 and Mdm2 MdmX conf 15.3.
Cc1c(NC(=O)CSc2nnc(C(C)N(C)C)n2-c2ccccc2)c(=O)n(-c2ccccc2)n1C (stereo not drawn) was read as ABHD5-PLIN5 inh 2.3, HIF-2a inh 11.8, Peg3 prom inh 6.0, CF NFkB inh 13.2 and KKLEB cytotox -4.8.
For COc1ccc(OC)c(-c2nc(C(=O)NC3CCN(Cc4ccccc4)CC3)cc3c2[nH]c2ccccc23)c1 the results were ABHD5-PLIN5 inh 11.5, Mdm2 MdmX PPI 50.3*, HIF-2a inh 8.8, Peg3 prom inh 18.5, CF NFkB inh 23.8, KKLEB cytotox -23.1 and Mdm2 MdmX conf 20.2.
Screening COc1cnc(-c2ccccn2)nc1Oc1ccc(Cl)c2ccccc12 returned ABHD5-PLIN5 inh 1.8, Mdm2 MdmX PPI 52.4*, HIF-2a inh 26.2, Peg3 prom inh -178.3, CF NFkB inh -0.2, KKLEB cytotox -27.2 and Mdm2 MdmX conf 39.5.
For COc1ccc(-c2cc(=O)oc3cc4occ(C)c4cc23)cc1 the results were ABHD5-PLIN5 inh -8.8, Mdm2 MdmX PPI 19.7, HIF-2a inh -24.3, Peg3 prom inh 3.8, CF NFkB inh 16.1 and KKLEB cytotox -2.6.
Screening Cc1cc(C)c(S(=O)(=O)NCC(c2ccco2)N2CCc3ccccc3C2)c(C)c1 (stereo not drawn) returned ABHD5-PLIN5 inh -6.8, Mdm2 MdmX PPI 13.5, HIF-2a inh -23.4, Peg3 prom inh -7.9, CF NFkB inh 9.5 and KKLEB cytotox 22.7.
For COc1cc(-c2nc(-c3ccccc3)c(-c3cccs3)[nH]2)cc(OC)c1O the results were ABHD5-PLIN5 inh -2.1, Mdm2 MdmX PPI 45.9, HIF-2a inh 15.7, Peg3 prom inh 19.5, CF NFkB inh -71.8 and KKLEB cytotox 10.6.
